In PubChem BioAssay (NCI):
This is part of a sample that, as a whole, favours compounds with a hit. Of some 79,000 tested, about 15% had one in any assay. Cut-off read from the data, not from the text of the source: active = growth inhibition above about 70%; inactive = the rest. Where a SMILES comes first, the peptide text is derived from it. The star is where a group is joined. Cbz = O=C(OCc1ccccc1)*

Assays:
[1] = NCI Yeast Anticancer Drug Screen. Data for the rad50 strain (AID 155);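 note: 0% = growth of vehicle-only cultures of the same strain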; details: S. cerevisiae rad50 strain growth inhibition; at 50.0 µM; active compounds read high
In short: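 Growth of the mutant yeast was measured after compound exposure and referenced to vehicle-treated cultures.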

[2] = NCI Yeast Anticancer Drug Screen. Data for the mec2-1 strain (AID 157); details: S. cerevisiae mec2-1 strain, at 50.0 µM, active compounds read high
In short: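 mec2-1 yeast strain, carrying an alteration in DNA damage repair or cell cycle control, was exposed to compounds; growth inhibition was measured relative to vehicle-treated controls.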

[3] = NCI Yeast Anticancer Drug Screen. Data for the sgs1 mgt1 strain (AID 161);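 note: 0% = growth of cultures given vehicle only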; details: S. cerevisiae sgs1 mgt1 strain, at 50.0 µM, active compounds read high
In short: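 Growth of a repair-deficient yeast mutant was monitored after compound treatment and expressed as inhibition relative to vehicle-treated cultures.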

[4] = NCI Yeast Anticancer Drug Screen. Data for the cln2 rad14 strain (AID 165);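 note: 0% = growth equal to vehicle treated cultures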; details: S. cerevisiae cln2 rad14 strain, at 50.0 µM, active compounds read high
In short: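 Yeast carrying cln2 and rad14 alterations (cell cycle control and DNA damage repair) were exposed to compounds. Growth inhibition was measured against vehicle-treated controls.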

[5] = NCI Yeast Anticancer Drug Screen. Data for the bub3 strain (AID 167); details: S. cerevisiae bub3 mutant strain, at 50.0 µM, active compounds read high
In short: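 Whole-cell yeast assay. The mutant strain was incubated with compounds, and growth inhibition was determined by comparison with vehicle-treated cells.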

[6] = NCI Yeast Anticancer Drug Screen. Data for the mlh1 rad18 strain (AID 175); details: S. cerevisiae mlh1 rad18 strain growth inhibition; at 50.0 µM; active compounds read high
In short: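 Growth inhibition of the yeast strain was measured after compound exposure and expressed relative to vehicle-treated controls. The strain carries defined defects in DNA damage repair.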

Measured: growth inhibition

COC(=O)CC(NC(=O)C(Cc1cncn1C(=O)OCc1ccccc1)NC(=O)OCc1ccccc1)C(=O)O (stereo not drawn)
inactive: [1] 10.2% | [2] 3.25% | [3] 0.45% | [4] 6.8% | [5] 0.05% | [6] -4.55%

COC(=O)c1c(-c2ccccc2)cn(C)c1C
inactive: [1] 16.9% | [2] 9.95% | [3] 12.8% | [4] 5.75% | [5] 6.6% | [6] -6.4%

CC1COB(c2ccccc2)OCC(C)N1CNC(=O)C1=C(O)C2(O)C(O)=C3C(=O)C4C(O)=CC=CC4C(C)(O)C3CC2C(N(C)C)C1=O (stereo not drawn)
inactive: [1] -8.75% | [2] 33.2% | [3] 34.6% | [4] -16.6% | [5] -6.85% | [6] 38.6%

O=C(O)c1cc(-c2ccccc2)nc2c(Cl)cc(Cl)cc12
inactive: [1] -12.9% | [2] -28.8% | [3] -1.85% | [4] 9.8% | [5] -16.4% | [6] -3.6%

O=C(NCC(O)CNC(=O)C(F)(F)F)C(F)(F)F
inactive: [1] 5.2% | [2] 7.75% | [3] 8.75% | [4] 28.4% | [5] 14.4% | [6] -27.2%

CCCCCCCC/C=C/CCCCCC1CCCC(C)N1 (stereo not drawn)
inactive: [1] 26.9% | [2] -20.6% | [3] 2.3% | [4] 3.65% | [5] -11.2% | [6] -2.55%

O=C(COc1ccccc1)NCc1ccc(Cl)cc1
inactive: [1] 2.4% | [2] 2.05% | [3] 5.8% | [4] 7.15% | [5] 26.9% | [6] 21.9%

CCC(=O)N1CCN(C(=O)CC)c2ccccc21
inactive: [1] -3% | [2] -5.8% | [3] -0.25% | [4] -5.25% | [5] 0.75% | [6] 6.65%

CCOC(=O)C1C(C)=CC(=O)CC1CC (stereo not drawn)
inactive: [1] 24.3% | [2] -10.7% | [3] 14.8% | [4] -1.05% | [5] -3.85% | [6] 22.5%

O=C(O)CSC(=S)c1ccccc1
inactive: [1] 16.4% | [2] 19.8% | [3] 4% | [4] -5.7% | [5] -15.8% | [6] -12.9%

CCC(=O)c1cccc(-c2ccccc2)c1CC
inactive: [1] 17.9% | [2] -7% | [3] 15.9% | [4] 4.05% | [5] -22.6% | [6] 12.9%

CCOC(=O)c1c(NCc2ccccc2)n(-c2ccccc2)c(=S)n(-c2ccccc2)c1=O
inactive: [1] 17.1% | [2] -6.8% | [3] 0.6% | [4] 32.1% | [5] 14.8% | [6] 53%

Cc1cc(C(N)=O)c(C(N)=O)c(=O)[nH]1
inactive: [1] -13.1% | [2] 2% | [3] 0% | [4] -7.5% | [5] -14.2% | [6] 15.8%

CCCCCCCCCCCCSCC(=O)O
inactive: [1] -16.8% | [2] 10.8% | [3] 14.2% | [4] -82.8% | [5] 39% | [6] -25.8%

CCOC(=O)c1cc2c(oc1=O)-c1cc(C)ccc1OC2C (stereo not drawn)
inactive: [1] -9.45% | [2] -14.8% | [3] 8.75% | [4] -40.6% | [5] -38.4% | [6] 11.1%

Nc1nc2c(ncn2-c2cccc(Cl)c2)c(=O)[nH]1
inactive: [1] -0.9% | [2] 16.5% | [3] 7.55% | [4] -7.5% | [5] 31.5% | [6] 13.8%

CCCCCCCC(N)C(=O)O (stereo not drawn)
inactive: [1] 0% | [2] -2.55% | [3] 2.25% | [4] -26.2% | [5] -10.1% | [6] -12.9%

CSC(=S)n1nc(-c2cccs2)c(N=Nc2ccc([N+](=O)[O-])cc2)c1C(F)(F)F
inactive: [1] 19.1% | [2] -3.75% | [3] 19.9% | [4] 12.2% | [5] 3.8% | [6] 0.85%

Cc1cccc(-c2nc3sc(-c4cccc(C)n4)nc3s2)n1
inactive: [1] -9.7% | [2] 3.05% | [3] -13.3% | [4] -29.6% | [5] 4.05% | [6] -16.3%

COc1ccc(Cl)cc1NC(=O)c1cccc([N+](=O)[O-])c1O
inactive: [1] -14.9% | [2] 8.95% | [3] 1.75% | [4] -8.55% | [5] 8.65% | [6] -78.4%

N#CSc1nc[nH]c1C(N)=O
inactive: [1] -38.2% | [2] -12.4% | [3] 3.45% | [4] -16.6% | [5] -26.3% | [6] -4.4%

CCCCNCC#N
inactive: [1] 20.4% | [2] -10.7% | [3] -0.85% | [4] 7.4% | [5] 5.15% | [6] 3.95%

c1ccc(-c2nnn(CCN3CCCCC3)n2)cc1
inactive: [1] 33.1% | [2] 20.9% | [3] -3.9% | [4] 12.1% | [5] 34% | [6] 23.5%

CC(O)(c1cccc(OCc2ccccc2)c1)c1ccccn1 (stereo not drawn)
inactive: [1] 12.3% | [2] 0.05% | [3] 5.7% | [4] -11.4% | [5] -6.15% | [6] -7.8%

Cc1cc2c(cc1C)NS(=O)(=O)N2
inactive: [1] 18.4% | [2] 10.4% | [3] 7.25% | [4] -21.7% | [5] 4.9% | [6] 7.35%

Cc1ccc(/C=C/c2cc(/C=C/c3ccc(C)cc3)c([N+](=O)[O-])cc2[N+](=O)[O-])cc1
inactive: [1] 23.2% | [2] -15.2% | [3] -2.3% | [4] -61.8% | [5] -1.4% | [6] 1.2%

O=C(Nc1cc(C(=O)Nc2cccc(S(=O)(=O)O)c2)cc(C(=O)Nc2cccc(S(=O)(=O)O)c2)c1)c1cccc(C(=O)Nc2cc(C(=O)Nc3cccc(S(=O)(=O)O)c3)cc(C(=O)Nc3cccc(S(=O)(=O)O)c3)c2)c1
inactive: [1] -0.1% | [2] -0.1% | [3] -15.4% | [4] 3.4% | [5] 4.8% | [6] -5.55%

CCCCCCCCCCCCCCCc1cc(O)ccc1N=O
inactive: [1] -3.8% | [2] -16.5% | [3] -8.3% | [4] -3.45% | [5] -1.05% | [6] -11.7%

Cn1c(=O)[nH]c(=O)c2[nH]c(=O)c(=O)n(C)c21
inactive: [1] -3.15% | [2] 23.3% | [3] 1.55% | [4] -1.9% | [5] -9.5% | [6] -13.1%

C(=C\c1ccccc1)/C=N/N=C/C=C/c1ccccc1
inactive: [1] -5.5% | [2] -30.1% | [3] -10.9% | [4] -37% | [5] 4.45% | [6] -4%

CCC(c1ccc(O)cc1)c1cc2c(cc1OCCO)OCO2 (stereo not drawn)
inactive: [1] -15.7% | [2] -9.25% | [3] -5.7% | [4] -11.2% | [5] -7.9% | [6] -5.3%

O=C(O)C1C2C=CC(O2)C1C(=O)Nn1cccc1 (stereo not drawn)
inactive: [1] 6.5% | [2] -7.5% | [3] -17.6% | [4] -12.8% | [5] -16.6% | [6] -6.75%

COC(=O)C(CC(C)C)NC(=O)C(CCCN=C(N)N)NC(=O)OCc1ccccc1 (stereo not drawn) (Cbz-Arg-Leu-OMe; configuration not given here)
inactive: [1] -27.7% | [2] -17.6% | [3] -15.7% | [4] 4.15% | [5] -10.3% | [6] -12.8%

CC(=O)Nc1c(I)c(C(=O)NC2C(O)OC(CO)C(O)C2O)c(I)c(N(C)C(C)=O)c1I (stereo not drawn)
inactive: [1] -27.2% | [2] 4.55% | [3] -14.2% | [4] -21.6% | [5] -21.5% | [6] -38%

COc1c2occc2c(Br)c2ccc(=O)oc12
inactive: [1] 13% | [2] 0.35% | [3] 19.4% | [4] 7.45% | [5] 51.8% | [6] 8.6%

OCCN(CCO)CCCNc1ccnc2cc(Cl)ccc12
inactive: [1] -22.6% | [2] -2% | [3] -0.65% | [4] -39.9% | [5] -12.8% | [6] 5.2%

O=C(O)c1ccccc1N1C(=O)c2ccccc2C1=O
inactive: [1] 4.95% | [2] -33.2% | [3] -4.1% | [4] 8.2% | [5] 11.2% | [6] -1.55%

O=C(NCC(C(=O)OCc1ccccc1)C(=O)OCc1ccccc1)OCc1ccccc1
inactive: [1] -8.9% | [2] -13.8% | [3] 1.55% | [4] -14.1% | [5] -24.4% | [6] -12.3%
